test system: Mast/stem cell growth factor receptor Kit (Homo sapiens), P10721 [V560G]; conditions: at 1 µM
Sequence (P10721 whole entry V560G): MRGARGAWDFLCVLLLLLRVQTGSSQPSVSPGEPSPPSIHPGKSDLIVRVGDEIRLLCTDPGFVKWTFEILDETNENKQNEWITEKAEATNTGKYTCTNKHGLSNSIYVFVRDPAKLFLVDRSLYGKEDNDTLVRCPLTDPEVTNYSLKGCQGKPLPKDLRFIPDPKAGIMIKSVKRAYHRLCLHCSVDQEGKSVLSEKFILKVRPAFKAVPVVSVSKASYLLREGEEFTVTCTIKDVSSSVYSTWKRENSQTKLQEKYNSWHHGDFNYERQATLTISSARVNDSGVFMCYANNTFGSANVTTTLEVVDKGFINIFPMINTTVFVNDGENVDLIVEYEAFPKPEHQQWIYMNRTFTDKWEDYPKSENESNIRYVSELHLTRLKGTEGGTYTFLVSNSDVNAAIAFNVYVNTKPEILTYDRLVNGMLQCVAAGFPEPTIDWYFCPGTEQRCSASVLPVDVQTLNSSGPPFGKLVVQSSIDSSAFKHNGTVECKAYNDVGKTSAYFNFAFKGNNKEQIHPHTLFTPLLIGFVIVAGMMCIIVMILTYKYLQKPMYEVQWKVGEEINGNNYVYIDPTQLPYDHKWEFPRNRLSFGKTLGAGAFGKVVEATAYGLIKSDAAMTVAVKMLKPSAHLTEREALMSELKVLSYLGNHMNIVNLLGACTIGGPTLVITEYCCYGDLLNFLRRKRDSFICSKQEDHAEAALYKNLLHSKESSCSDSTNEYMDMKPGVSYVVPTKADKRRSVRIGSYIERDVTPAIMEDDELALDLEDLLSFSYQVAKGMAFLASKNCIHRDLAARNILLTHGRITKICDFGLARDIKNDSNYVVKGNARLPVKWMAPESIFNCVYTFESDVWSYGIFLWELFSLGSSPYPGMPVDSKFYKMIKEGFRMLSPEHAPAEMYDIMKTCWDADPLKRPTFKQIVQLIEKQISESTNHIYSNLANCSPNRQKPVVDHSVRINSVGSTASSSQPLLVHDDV

SMILES | inhibition [%]
CN1CCC(C(=O)Nc2n[nH]c3nnc(-c4ccccc4)cc23)CC1 | 1.05
COc1cc2ncn(-c3cc(OCc4ccccc4C(F)(F)F)c(C(N)=O)s3)c2cc1OC | 2.96
CCn1c(-c2nonc2N)nc2ccncc21 | -0.33
COc1cc2ncn(-c3cc(OCc4ccccc4Cl)c(C(N)=O)s3)c2cc1OC | 3.13
CC1=C(C(=O)Nc2ccc3[nH]ncc3c2)C(c2ccc(Cl)c(Cl)c2)CC(=O)N1 (centres undefined) | 4.56
CS(=O)(=O)CCN(CC#N)Cc1ccc(-c2ccc3ncnc(Nc4ccc(OCc5cccc(F)c5)c(Cl)c4)c3c2)o1 | -2.04
Nc1ncnc2occ(-c3ccc(NC(=O)Nc4cccc(C(F)(F)F)c4)cc3)c12 | 97.8
NC(=O)c1ccc(-c2nc(-c3ccccn3)c(-c3ccc4c(c3)OCO4)[nH]2)cc1 | 6.23
O=C1NC(=O)C(N2CCc3ccccc32)=C1c1ccc(Cl)cc1 | 3.94
O=C1NC(=O)C(c2ccc(Cl)cc2)=C1Nc1ccc(Cl)c(C(=O)O)c1 | 8.56
NC(=O)c1cccc(Nc2nccc(Nc3cccc4[nH]ncc34)n2)c1 | 22.5
CNC(=O)c1cncc(/C=C/c2c(Cl)cccc2Cl)c1 | 10.9
COc1ccc(-c2coc3ncnc(N)c23)cc1 | 7.39
Cc1nn(C)c2cc(N(C)c3ccnc(Nc4cccc(S(N)(=O)=O)c4)n3)ccc12 | 37.3
O=C1NC(=O)C(c2cccc(Cl)c2)=C1Nc1ccc(O)c(Cl)c1 | 1.92
O=C1Nc2ccc(C(=O)c3ccco3)cc2C1=Cc1cc(Cl)c(O)c(Cl)c1 | 6.75
NS(=O)(=O)c1ccc(N/N=C2\C(=O)Nc3ccc(C(=O)NCCc4c[nH]cn4)cc32)cc1 | 3.01

SMILES | inhibition [%]
Nc1nc(-c2ccc3c(c2)C(=Cc2cc(Br)c(O)c(Br)c2)C(=O)N3)cs1 | 1.96
O=C(Nc1n[nH]c2nc(-c3ccco3)c(Br)cc12)C1CC1 | 1.62
Cn1cc(C=C2C(=O)Nc3cccnc32)c2ccccc21 | 3.99
CC1=C(C(=O)Nc2ccc3[nH]ncc3c2)C(c2ccc(F)cc2)NC(=O)N1 (centres undefined) | 0.31
CCn1c(-c2nonc2N)nc2c(N3CCCC3)nccc21 | 1.06
COc1cc2c(cc1Nc1nc(N3CCc4ccccc43)c3cc[nH]c3n1)N(C(=O)CN(C)C)CC2 | 1.28
Cc1cccc(-c2n[nH]cc2-c2ccc3ncccc3n2)n1 | -0.13
CCc1cccc(NC(=O)Nc2ccc(Oc3ccc4nc(NC(=O)OC)[nH]c4c3)cc2)c1 | 74.1
COc1ccc(-c2nn3ncccc3c2-c2ccnc(Nc3ccc(Cl)c(C(F)(F)F)c3)n2)cc1 | -0.17
Nc1ncnc2occ(-c3ccc(NC(=O)Nc4cc(C(F)(F)F)cc(C(F)(F)F)c4)cc3)c12 | 82.2
CCn1c(-c2nonc2N)nc2cncc(C(=O)N3CC[C@H](N)C3)c21 | -1.61
COC(=O)Nc1nc2cc(Oc3ccc(NC(=O)Nc4cccc(C(=O)O)c4)cc3)ccc2[nH]1 | 15.5
[O-][S+]1CCN(Cc2ccc(-c3ccc4ncnc(Nc5ccc(OCc6ccccc6)c(F)c5)c4c3)o2)CC1 | -2.71
COc1cc(C=NNc2ncnc3c2cnn3-c2ccccc2)ccc1O | 12.3
NCc1ccc(-c2nc(-c3ccc(Cl)c(O)c3)c(-c3ccncc3)[nH]2)cc1 | 6.11
Cc1nnc(-c2ccc(C)c(-c3ccc(C(=O)Nc4cccc(C#N)c4)cc3)c2)o1 | 2.86
CCn1c(-c2nonc2N)nc2c(C#CC(C)(C)O)nc(OC[C@@H](N)c3ccccc3)cc21 | 2.43

From ChEMBL document CHEMBL1961873, “Compounds: GSK PKIS; Assays: Nanosyn kinase panel” (2012)
